Active and inactive are the calls of the source.
Tests used:
[1] = E. coli DRC41 culture turbidity changes, primary screen, E. coli filamentation inducer project, strain DRC41, OD650, 48 h (AID 1152);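 also: E. coli MC1000 strain DRC41 lacking acrAB efflux pump and sulA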; details: E. coli DRC41 (acrAB sulA), higher = more signal, called active from +8 up or from −8 down
[2] = small-molecule binders of probe aLefty1, primary screen, biochemical, small-molecule microarray, 635/667 nm fluorescence (AID 1153); details: higher = more signal;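 also: score merges spot fluorescence with signal-to-noise ratio from the scanned slide images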
[3] = PSAC antagonists in infected red cells, primary screen, cell-based, P. falciparum Indochina, OD700, 1 h (AID 1154); details: P. falciparum Indochina infected RBC osmotic lysis, higher = more signal, called active from +8 up or from −8 down
[4] = PSAC antagonists in infected red cells, primary screen, cell-based, P. falciparum Indochina, OD700, 2 h (AID 1155);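 also: lysis reports solute entry through the parasite surface anion channel PSAC; channel blockers reduce lysis of infected cells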; details: P. falciparum Indochina infected erythrocytes, osmotic lysis OD700; higher = more signal, called active from +8 up or from −8 down
[5] = osmotic lysis modulators in infected erythrocytes, primary screen, PSAC antagonist project, cell-based, P. falciparum Indochina, OD700, 3 h (AID 1156); details: higher = more signal, called active from +8 up or from −8 down
[6] = PSAC antagonists in infected red cells, primary screen, cell-based, P. falciparum Indochina, OD700, 18 h (AID 1157); details: P. falciparum Indochina infected erythrocytes, osmotic lysis OD700, 18 h; higher = more signal, called active from +8 up or from −8 down
[7] = modulators of S6 phosphorylation in cells, primary screen, cell-based, A549, cytoblot, luminescence, serum-stimulated (AID 1158); details: A549 phospho-S6 cytoblot, 5 h, higher = more signal;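 also: serum-stimulated A549 lung adenocarcinoma cells; signal is phosphorylated S6 detected by cytoblot immunostaining with HRP secondary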
[8] = molecular target: NADPH oxidase 2 (Homo sapiens) (UniProt P04839); assay: NOX2-dependent H2O2 signal modulators, primary screen, NOX inhibitor project, cell-based, HEK293-NOX2, PMA-stimulated, Amplex Red fluorescence (AID 1159); details: 45 min, higher = more signal, called active from +8 up or from −8 down; also: test concentration not given here
NADPH oxidase 2 (Homo sapiens), sequence (P04839 whole entry, looked up): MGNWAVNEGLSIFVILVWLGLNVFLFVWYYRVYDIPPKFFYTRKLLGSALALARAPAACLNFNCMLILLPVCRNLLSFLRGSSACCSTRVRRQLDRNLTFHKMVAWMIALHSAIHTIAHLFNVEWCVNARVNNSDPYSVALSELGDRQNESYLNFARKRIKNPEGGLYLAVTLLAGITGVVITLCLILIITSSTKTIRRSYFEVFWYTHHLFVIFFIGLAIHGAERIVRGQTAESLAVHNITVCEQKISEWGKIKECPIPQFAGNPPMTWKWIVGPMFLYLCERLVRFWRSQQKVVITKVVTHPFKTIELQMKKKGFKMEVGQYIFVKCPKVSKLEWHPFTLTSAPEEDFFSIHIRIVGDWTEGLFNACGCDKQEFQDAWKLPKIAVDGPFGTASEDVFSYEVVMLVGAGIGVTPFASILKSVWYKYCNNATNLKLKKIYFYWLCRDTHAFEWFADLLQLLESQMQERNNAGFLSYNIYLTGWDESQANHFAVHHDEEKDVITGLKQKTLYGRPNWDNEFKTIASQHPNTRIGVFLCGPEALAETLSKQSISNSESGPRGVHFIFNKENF

[9] = molecular target: NADPH oxidase 4 (Homo sapiens) (UniProt Q9NPH5); assay: NOX4-dependent H2O2 signal modulators, primary screen, NOX inhibitor project, cell-based, HEK293-NOX4, tetracycline-induced, Amplex Red fluorescence (AID 1160); details: 45 min, higher = more signal, called active from +8 up or from −8 down
NADPH oxidase 4 (Homo sapiens), sequence (Q9NPH5 whole entry, looked up): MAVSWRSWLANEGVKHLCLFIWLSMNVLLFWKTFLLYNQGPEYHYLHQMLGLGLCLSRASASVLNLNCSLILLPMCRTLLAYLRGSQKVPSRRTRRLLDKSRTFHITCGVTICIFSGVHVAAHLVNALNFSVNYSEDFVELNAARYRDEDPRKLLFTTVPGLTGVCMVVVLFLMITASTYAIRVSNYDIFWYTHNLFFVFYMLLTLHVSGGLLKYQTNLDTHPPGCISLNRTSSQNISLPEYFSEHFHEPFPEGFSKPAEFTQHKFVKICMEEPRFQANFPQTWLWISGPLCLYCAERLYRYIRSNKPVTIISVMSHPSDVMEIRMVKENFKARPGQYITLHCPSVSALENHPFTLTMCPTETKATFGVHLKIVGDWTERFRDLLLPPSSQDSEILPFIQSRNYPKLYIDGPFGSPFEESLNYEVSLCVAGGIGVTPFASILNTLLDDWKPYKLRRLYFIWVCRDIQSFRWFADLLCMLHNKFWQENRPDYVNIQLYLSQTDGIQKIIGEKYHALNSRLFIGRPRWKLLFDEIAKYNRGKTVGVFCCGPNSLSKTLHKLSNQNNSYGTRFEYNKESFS

[10] = molecular target: NADPH oxidase 5 (Homo sapiens) (UniProt Q96PH1); assay: NOX5-dependent H2O2 signal modulators, primary screen, NOX inhibitor project, cell-based, HEK293-NOX5, Amplex Red fluorescence (AID 1161); details: HEK293-NOX5, ionomycin, 45 min, higher = more signal
NADPH oxidase 5 (Homo sapiens), sequence (Q96PH1 whole entry, looked up): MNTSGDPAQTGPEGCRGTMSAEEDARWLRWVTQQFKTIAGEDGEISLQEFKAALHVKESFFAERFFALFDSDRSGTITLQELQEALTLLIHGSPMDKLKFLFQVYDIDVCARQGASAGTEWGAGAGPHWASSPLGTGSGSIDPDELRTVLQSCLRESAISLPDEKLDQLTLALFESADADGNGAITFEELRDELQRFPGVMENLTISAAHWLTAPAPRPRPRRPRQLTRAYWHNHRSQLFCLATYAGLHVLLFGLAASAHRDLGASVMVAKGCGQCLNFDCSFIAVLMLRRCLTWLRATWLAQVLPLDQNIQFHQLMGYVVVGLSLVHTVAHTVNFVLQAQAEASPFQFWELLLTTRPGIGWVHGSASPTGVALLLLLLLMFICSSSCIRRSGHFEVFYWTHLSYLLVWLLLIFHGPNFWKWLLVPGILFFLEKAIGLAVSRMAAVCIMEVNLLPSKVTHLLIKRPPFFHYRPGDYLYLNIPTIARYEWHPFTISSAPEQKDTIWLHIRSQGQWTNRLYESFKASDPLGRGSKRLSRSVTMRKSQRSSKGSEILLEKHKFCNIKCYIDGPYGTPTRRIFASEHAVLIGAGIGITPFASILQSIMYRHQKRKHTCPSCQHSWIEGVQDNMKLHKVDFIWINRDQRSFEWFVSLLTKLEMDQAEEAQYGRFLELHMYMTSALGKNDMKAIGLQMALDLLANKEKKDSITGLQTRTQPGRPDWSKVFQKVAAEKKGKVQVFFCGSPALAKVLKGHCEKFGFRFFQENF

Structure (SMILES)	z-score [1]	composite z-score [2]	z-score [3]	z-score [4]	z-score [5]	z-score [6]	z-score [7]	z-score [8]	z-score [9]	z-score [10]
C[C@]1(C(=O)NCC(F)(F)F)c2ccccc2C(=O)N(Cc2cc(F)cc(C(F)(F)F)c2)[C@H]1c1ccc(CO)cc1	-0.436 (inactive)	-0.355	4.43 (inactive)	-0.263 (inactive)	2.21 (inactive)	-0.682 (inactive)	2.24	-0.779 (inactive)	-2.9 (inactive)	-3.61
CC(C)C(O)C1C=CC2C(=O)N(C)C(=O)C2N1N1CCCCC1 (stereo not given)	-1.77 (inactive)	0.134	0.193 (inactive)	1.22 (inactive)	0.0667 (inactive)	1 (inactive)	-0.87	-0.569 (inactive)	-0.278 (inactive)	-1.52
C=C(/C(=C/C[C@@H](OC(=O)c1ccncc1)c1ccc(CO)o1)c1cc(C(=O)OC)ccc1OC)C(C)C	0.694 (inactive)	0.107	6.4 (inactive)	1.47 (inactive)	2.63 (inactive)	0.529 (inactive)	0.57	-0.0543 (inactive)	-0.699 (inactive)	-0.86
O=C1OCCC=C[C@H]2OC34C=CCN(CCN5CCOCC5)C(=O)[C@H]3N(CCO)C(=O)[C@@H]4C12 (stereo not given in full)	-0.392 (inactive)	-0.231	0.329 (inactive)	0.392 (inactive)	0.918 (inactive)	0.551 (inactive)	0.65	0.808 (inactive)	0.49 (inactive)	0.0715
C=CCN1C(=O)[C@]2(COC(c3ccc(OCCCO)cc3)=N2)Cc2ccccc21	0.773 (inactive)	0.228	23.7 (active)	7.4 (inactive)	3.23 (inactive)	0.181 (inactive)	1.3	-2.29 (inactive)	0.0437 (inactive)	-2.56
O=C1C2C=CC(C(O)c3cccc4ccccc34)N(n3cnnc3)C2C(=O)N1Cc1ccccc1 (stereo not given)	-1.53 (inactive)	1.69	-0.0851 (inactive)	0.327 (inactive)	0.282 (inactive)	0.339 (inactive)	-0.711	-0.154 (inactive)	0.0285 (inactive)	-0.879
COCCCNC(=O)[C@@]1(Sc2ccc(C)cc2)CC(=O)N(Cc2ccccc2)[C@@H]1c1ccc(CO)cc1	0.186 (inactive)	-1.12	1.25 (inactive)	0.505 (inactive)	1.14 (inactive)	0.107 (inactive)	-0.0519	0.462 (inactive)	0.917 (inactive)	0.162
CN1C(=O)C2C(C1=O)C1C=C(c3ccc(CO)cc3)C2C(C2CC2)N1Cc1sc2ccccc2c1Cl (stereo not given)	0.743 (inactive)	0.146	20.7 (active)	5.75 (inactive)	0.713 (inactive)	1.82 (inactive)	0.0504	-3.97 (inactive)	-0.852 (inactive)	-3.7
C[N+](C)(C)CCCCNC(=O)[C@H]1C[C@H]2C(=O)N3CCC[C@H]3C(=O)N2[C@H]1c1ccc(O)cc1	-0.314 (inactive)	-0.0141	0.542 (inactive)	0.196 (inactive)	-1.66 (inactive)	0.0068 (inactive)	-0.0429	-2.45 (inactive)	-0.739 (inactive)	-1.42
CN(C)CCCCNC(=O)[C@@H]1C[C@@H]2C(=O)N[C@@H](CCCCN)C(=O)N2[C@@H]1c1cccc(OCCO)c1	-0.389 (inactive)	0.837	2.51 (inactive)	0.337 (inactive)	-1.21 (inactive)	-0.0182 (inactive)	-0.446	1.36 (inactive)	1.05 (inactive)	1.43
CC(=O)N1Cc2ccccc2C[C@@]2(N=C(c3ccc(OCCCO)cc3)O[C@H]2c2ccccc2)C1=O	1.6 (inactive)	1.29	24.1 (active)	8.42 (active)	2.76 (inactive)	0.944 (inactive)	2.14	-4.15 (inactive)	0.144 (inactive)	-2.86
CCCC[C@@H]1C[C@H]1[C@@H](NC(=O)c1ccco1)c1ccccc1	-2.76 (inactive)	-0.168	4.64 (inactive)	1.16 (inactive)	0.747 (inactive)	0.545 (inactive)	-0.446	-1.42 (inactive)	-2.53 (inactive)	0.195
Cc1ccc(S[C@]2(C(=O)NCCCN(C)C)CC(=O)N(Cc3ccccc3)[C@@H]2c2ccc(CO)cc2)cc1	0.239 (inactive)	0.136	2.24 (inactive)	0.077 (inactive)	1.5 (inactive)	0.013 (inactive)	0.161	-3.38 (inactive)	0.6 (inactive)	1.89
CCN(CC)c1ccc(N2CC=CC34O[C@@H]5/C=C\CCC(C)OC(=O)C5[C@H]3C(=O)N(CCCCCCO)[C@@H]4C2=O)cc1 (stereo not given in full)	0.699 (inactive)	-0.464	-0.37 (inactive)	0.0486 (inactive)	-0.383 (inactive)	0.33 (inactive)	1.35	-0.315 (inactive)	-0.0195 (inactive)	0.813
[N-]=[N+]=NCc1ccccc1C[C@]1(C(N)=O)N=C(c2ccc(OCCCO)cc2)O[C@H]1c1ccccc1N=[N+]=[N-]	0.125 (inactive)	0.588	34.1 (active)	32.7 (active)	2.52 (inactive)	3.39 (inactive)	-0.59	-3.15 (inactive)	-0.457 (inactive)	-2.02
CCN(CC)c1ccc(N2CC=CC34O[C@@H]5C=CCOC(=O)[C@@H]5[C@H]3C(=O)N(CCCCCO)[C@@H]4C2=O)cc1 (stereo not given in full)	0.825 (inactive)	0.271	1.29 (inactive)	0.172 (inactive)	1.36 (inactive)	0.113 (inactive)	-0.491	0.766 (inactive)	0.449 (inactive)	1.67
O=C1C[C@@](C(=O)O)(c2ccc([N+](=O)[O-])cc2)[C@@H](c2ccc(CO)cc2I)N1CC12CC3CC(CC(C3)C1)C2	-0.455 (inactive)	0.271	27.4 (active)	22.3 (active)	3.79 (inactive)	2.73 (inactive)	-0.429	1.11 (inactive)	-0.681 (inactive)	1.72
